The values below come from PubChem BioAssay (EPA / NIEHS).

Calls of active or inactive are those of the source. The calls were made as follows: active = hit-call score of the fitted dose curve at least 0.9, where 1 is the maximum; inactive = score below 0.9.

CCAAT/enhancer-binding protein beta (Homo sapiens), sequence (P17676 whole entry, looked up): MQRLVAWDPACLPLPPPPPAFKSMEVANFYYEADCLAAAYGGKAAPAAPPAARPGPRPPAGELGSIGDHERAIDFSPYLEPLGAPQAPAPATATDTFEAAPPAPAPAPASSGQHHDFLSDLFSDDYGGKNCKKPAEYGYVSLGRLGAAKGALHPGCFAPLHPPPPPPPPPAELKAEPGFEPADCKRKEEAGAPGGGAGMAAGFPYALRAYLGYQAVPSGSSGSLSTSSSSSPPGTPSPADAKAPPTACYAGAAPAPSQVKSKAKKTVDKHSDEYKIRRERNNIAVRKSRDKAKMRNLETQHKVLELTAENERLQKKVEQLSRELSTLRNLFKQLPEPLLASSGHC

Tested on in one test: not listed separately
The test is described as follows: ATG_CRE_CIS: Attagene CIS-FACTORIAL HepG2 Assay for human cAMP Responsive Element (CRE) binding protein 3 (AID 2282926). Particulars: HepG2 CRE cis-reporter, Attagene multiplexed mRNA; actives raise or lower the signal. Summed up: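 Assay format: transient reporter transfection of HepG2, 24 h treatment, total RNA isolation with DNase I step. Reporter abundance read by fluorescence after PCR and capillary separation; DMSO-normalised gain or loss fitting.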
For `CCCCOCCOCCOC(C)=O`, the outcome was inactive.

Turning to `CC1=CCC2CC1C2(C)C` (centres undefined), the outcome was inactive.

In the case of `c1ccc2cnccc2c1`, the outcome was inactive.

For the compound `CCCCCCCCCCCCc1ccc(O)cc1`, the call was inactive.

For the compound `O=C(C=Cc1ccccc1)OCCc1ccccc1`, the result was inactive.

As for `CCC(C)N` (centres undefined), the compound was called inactive.

Regarding `CCCCCCOC(=O)CCCCC(=O)OCCCCCC`, the call was inactive.

For the compound `CCCC/C=C/C=C\C=O`, the compound was classed as inactive.

Turning to `Oc1c(Cl)cc(Cl)c(Cl)c1Cl`, the compound was called inactive.

`CN(C)c1ccc2nc3ccc(=[N+](C)C)cc-3sc2c1`: the result was inactive.

For the compound `CCC(=O)C1CC(C(C)C)CC=C1C` (centres undefined), the compound was called inactive.

As for `O=C1CCCCCCCCCCCN1`, the compound was classed as inactive.

With `CC(=O)OCC=C(C)C`, the compound was called inactive.

Turning to `CC(C=O)c1ccccc1` (centres undefined), the outcome was inactive.

As for `N=C1C=CC(=C(c2ccc(N)cc2)c2ccc(N)cc2)C=C1`, the outcome was inactive.

Regarding `CO[Si](CCCS)(OC)OC`, the outcome was inactive.

For the compound `CCCCCCCO`, the result was inactive.

Turning to `CC1CCC(=O)C1=O` (centres undefined), the outcome was inactive.

`CCOC(=O)c1ccc(C)cc1`: the outcome was inactive.

As for `CC(C)(C)N`, the result was inactive.

For `COC(Cc1ccccc1)OC`, the compound was classed as inactive.

`CC1(C)CCC[C@]2(C)[C@H]3CC(=O)O[C@]3(C)CC[C@@H]12`: the outcome was inactive.

Regarding `CCOC(=O)[C@H](O)[C@@H](O)C(=O)OCC`, the compound was called inactive.

Take `CCCC=C(C=O)CC`: the outcome was inactive.

For the compound `CC(C)c1cc(C(C)C)cc(C(C)C)c1`, the compound was called inactive.

Consider `O=C(O[C@@H]1Cc2c(O)cc(O)cc2O[C@@H]1c1cc(O)c(O)c(O)c1)c1cc(O)c(O)c(O)c1`, for which the compound was classed as inactive.

`CC1=NN(c2ccc(S(=O)(=O)O)cc2)C(=O)C1N=Nc1ccccc1` (centres undefined): the compound was classed as inactive.

For `CC(=O)CCC=C(C)C`, the compound was classed as inactive.

With `COc1ccc(C(=O)/C(Br)=C\C(=O)O)cc1`, the result was inactive.

Regarding `CCOC(=O)CC(=O)c1ccccc1`, the result was inactive.

Turning to `CC(c1cc(C(C)(C)C)cc(C(C)(C)C)c1O)c1cc(C(C)(C)C)cc(C(C)(C)C)c1O`, the outcome was inactive.

Regarding `Cc1ccc(C)c(OCCCC(C)(C)C(=O)O)c1`, the compound was called inactive.

For `Nc1cccc(N)n1`, the call was inactive.

For `Cc1cc(C)c(C=O)c(C)c1`, the call was inactive.

On to `CC1C(C)(C)C2=C(C(=O)CCC2)C1(C)C` (centres undefined), for which the outcome was inactive.

Regarding `CCN1CCCC1=O`, the call was inactive.

In general, AC50 refers to the concentration giving half of the maximal activity seen. Consider `Oc1ccc(-c2ccccc2)c(Cl)c1`, for which the AC50 was 33.4 µM (active).

For `CCCCCCCCCC(C)=O`, the compound was called inactive.

The next test addresses CCAAT/enhancer-binding protein beta (Homo sapiens) (UniProt P17676). The test is described as follows: ATG_C_EBP_CIS: Attagene CIS-FACTORIAL HepG2 Assay for human CCAAT/Enhancer Binding Protein (C/EBP) beta (AID 2282927). As to conditions: HepG2 Attagene cis-factorial transcription factor reporter; actives raise or lower the signal. Put shortly: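 Endogenous transcription factor activity in human liver HepG2 cells is inferred from induction of a CEBPB-linked reporter mRNA. Exposure lasts 24 h; activity is fitted in both directions relative to DMSO.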
As to `CCCCOCCOCCOC(C)=O`, the outcome was inactive.

For the compound `CC1=CCC2CC1C2(C)C` (centres undefined), the result was inactive.

Consider `c1ccc2cnccc2c1`, for which the result was inactive.

On to `CCCCCCCCCCCCc1ccc(O)cc1`, for which the result was inactive.

Turning to `O=C(C=Cc1ccccc1)OCCc1ccccc1`, the outcome was inactive.

Turning to `CCC(C)N` (centres undefined), the result was inactive.

As for `CCCCCCOC(=O)CCCCC(=O)OCCCCCC`, the outcome was inactive.

On to `CCCC/C=C/C=C\C=O`, for which the result was inactive.

In the case of `Oc1c(Cl)cc(Cl)c(Cl)c1Cl`, the outcome was inactive.

As to `CN(C)c1ccc2nc3ccc(=[N+](C)C)cc-3sc2c1`, the result was inactive.

Consider `CCC(=O)C1CC(C(C)C)CC=C1C` (centres undefined), for which the outcome was inactive.

As for `O=C1CCCCCCCCCCCN1`, the outcome was inactive.

Regarding `CC(=O)OCC=C(C)C`, the result was inactive.

Take `CC(C=O)c1ccccc1` (centres undefined): the outcome was inactive.

Consider `N=C1C=CC(=C(c2ccc(N)cc2)c2ccc(N)cc2)C=C1`, for which the AC50 was 168 µM (active).

Regarding `CO[Si](CCCS)(OC)OC`, the outcome was inactive.

Regarding `CCCCCCCO`, the outcome was inactive.

As to `CC1CCC(=O)C1=O` (centres undefined), the outcome was inactive.

For `CCOC(=O)c1ccc(C)cc1`, the result was inactive.

In the case of `CC(C)(C)N`, the outcome was inactive.

Consider `COC(Cc1ccccc1)OC`, for which the outcome was inactive.

With `CC1(C)CCC[C@]2(C)[C@H]3CC(=O)O[C@]3(C)CC[C@@H]12`, the result was inactive.

For `CCOC(=O)[C@H](O)[C@@H](O)C(=O)OCC`, the outcome was inactive.

For the compound `CCCC=C(C=O)CC`, the result was inactive.

As for `CC(C)c1cc(C(C)C)cc(C(C)C)c1`, the AC50 was 182 µM (active).

For the compound `O=C(O[C@@H]1Cc2c(O)cc(O)cc2O[C@@H]1c1cc(O)c(O)c(O)c1)c1cc(O)c(O)c(O)c1`, the result was inactive.

With `CC1=NN(c2ccc(S(=O)(=O)O)cc2)C(=O)C1N=Nc1ccccc1` (centres undefined), the result was inactive.

As for `CC(=O)CCC=C(C)C`, the outcome was inactive.

`COc1ccc(C(=O)/C(Br)=C\C(=O)O)cc1`: the AC50 was 129 µM (active).

Take `CCOC(=O)CC(=O)c1ccccc1`: the outcome was inactive.

On to `CC(c1cc(C(C)(C)C)cc(C(C)(C)C)c1O)c1cc(C(C)(C)C)cc(C(C)(C)C)c1O`, for which the outcome was inactive.

`Cc1ccc(C)c(OCCCC(C)(C)C(=O)O)c1`: the result was inactive.

For the compound `Nc1cccc(N)n1`, the result was inactive.

Take `Cc1cc(C)c(C=O)c(C)c1`: the outcome was inactive.

As to `CC1C(C)(C)C2=C(C(=O)CCC2)C1(C)C` (centres undefined), the result was inactive.

In the case of `CCN1CCCC1=O`, the outcome was inactive.

Regarding `Oc1ccc(-c2ccccc2)c(Cl)c1`, the result was inactive.

Regarding `CCCCCCCCCC(C)=O`, the outcome was inactive.

Tested on in a further test: not listed separately
Nature of the test: ATG_CMV_CIS: Attagene CIS-FACTORIAL HepG2 Assay for human CMV (Internal Marker) (AID 2282928).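 Also: endpoint acts as a background internal control marker rather than a target.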 Particulars: HepG2 CMV promoter reporter, transcription factor profiling; actives raise or lower the signal. Summed up: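 Fluorescence intensity of RT-PCR-derived reporter fragments, resolved by capillary electrophoresis, gives the signal. HepG2 liver cells bearing transfected cis-element reporters were treated 24 h; activity in either direction was fit relative to DMSO-treated controls.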
With `CCCCOCCOCCOC(C)=O`, the compound was called inactive.

With `CC1=CCC2CC1C2(C)C` (centres undefined), the outcome was inactive.

In the case of `c1ccc2cnccc2c1`, the call was inactive.

Take `CCCCCCCCCCCCc1ccc(O)cc1`: the result was inactive.

For `O=C(C=Cc1ccccc1)OCCc1ccccc1`, the call was inactive.

Regarding `CCC(C)N` (centres undefined), the outcome was inactive.

Turning to `CCCCCCOC(=O)CCCCC(=O)OCCCCCC`, the result was inactive.

On to `CCCC/C=C/C=C\C=O`, for which the AC50 was 159 µM (active).

Take `Oc1c(Cl)cc(Cl)c(Cl)c1Cl`: the result was inactive.

Regarding `CN(C)c1ccc2nc3ccc(=[N+](C)C)cc-3sc2c1`, the AC50 is 1.69 µM (active).

Take `CCC(=O)C1CC(C(C)C)CC=C1C` (centres undefined): the call was inactive.

For the compound `O=C1CCCCCCCCCCCN1`, the compound was classed as inactive.

Consider `CC(=O)OCC=C(C)C`, for which the call was inactive.

Turning to `CC(C=O)c1ccccc1` (centres undefined), the call was inactive.

Turning to `N=C1C=CC(=C(c2ccc(N)cc2)c2ccc(N)cc2)C=C1`, the AC50 was 33.4 µM (active).

On to `CO[Si](CCCS)(OC)OC`, for which the call was inactive.

As for `CCCCCCCO`, the outcome was inactive.

As to `CC1CCC(=O)C1=O` (centres undefined), the compound was called inactive.

Take `CCOC(=O)c1ccc(C)cc1`: the call was inactive.

In the case of `CC(C)(C)N`, the compound was called inactive.

For `COC(Cc1ccccc1)OC`, the outcome was inactive.

With `CC1(C)CCC[C@]2(C)[C@H]3CC(=O)O[C@]3(C)CC[C@@H]12`, the result was inactive.

On to `CCOC(=O)[C@H](O)[C@@H](O)C(=O)OCC`, for which the compound was called inactive.

As for `CCCC=C(C=O)CC`, the compound was called inactive.

Consider `CC(C)c1cc(C(C)C)cc(C(C)C)c1`, for which the AC50 is 36 µM (active).

Take `O=C(O[C@@H]1Cc2c(O)cc(O)cc2O[C@@H]1c1cc(O)c(O)c(O)c1)c1cc(O)c(O)c(O)c1`: the AC50 is 20.8 µM (active).

For `CC1=NN(c2ccc(S(=O)(=O)O)cc2)C(=O)C1N=Nc1ccccc1` (centres undefined), the outcome was inactive.

On to `CC(=O)CCC=C(C)C`, for which the result was inactive.

In the case of `COc1ccc(C(=O)/C(Br)=C\C(=O)O)cc1`, the AC50 was 36 µM (active).

As to `CCOC(=O)CC(=O)c1ccccc1`, the result was inactive.

Turning to `CC(c1cc(C(C)(C)C)cc(C(C)(C)C)c1O)c1cc(C(C)(C)C)cc(C(C)(C)C)c1O`, the outcome was inactive.

As to `Cc1ccc(C)c(OCCCC(C)(C)C(=O)O)c1`, the compound was called inactive.

Regarding `Nc1cccc(N)n1`, the outcome was inactive.

On to `Cc1cc(C)c(C=O)c(C)c1`, for which the result was inactive.

Turning to `CC1C(C)(C)C2=C(C(=O)CCC2)C1(C)C` (centres undefined), the result was inactive.

Take `CCN1CCCC1=O`: the outcome was inactive.

Consider `Oc1ccc(-c2ccccc2)c(Cl)c1`, for which the AC50 was 43.1 µM (active).

Regarding `CCCCCCCCCC(C)=O`, the outcome was inactive.
